The results in this text go back to publication PMC7862700, “An all-to-all approach to the identification of sequence-specific readers for epigenetic DNA modifications on cytosine”.

Common to all, as to assay: DAPPL (digital affinity profiling via proximity ligation, sequencing); 10 mM Tris-HCl pH 7.5, 50 mM NaCl, 1 mM DTT, 4% glycerol, room temperature, 30 min; GST-TFs on glutathione beads, 16-mer random dsDNA library, 0.1% formaldehyde crosslink after washing; high values mean tight binding
One assay deals with T1, FEV (Homo sapiens, UniProt Q99581 1-238).
T1 sequence: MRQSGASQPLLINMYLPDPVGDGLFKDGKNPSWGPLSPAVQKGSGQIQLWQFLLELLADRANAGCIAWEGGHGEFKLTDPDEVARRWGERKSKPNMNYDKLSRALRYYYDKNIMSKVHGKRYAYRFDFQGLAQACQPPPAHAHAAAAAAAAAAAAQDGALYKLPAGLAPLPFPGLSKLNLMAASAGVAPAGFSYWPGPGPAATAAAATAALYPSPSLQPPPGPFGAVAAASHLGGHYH
The following applies: protein: recombinant; tags: N-terminal GST; dsDNA, one strand shown. In a few lines: (§1)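 Yeast served to express human transcription factors as GST fusions, which were then captured on glutathione beads and labelled with DNA barcodes. Pooled with a tag-only sample, they were incubated with 200 nmole of a 16-mer random double-stranded DNA library for 30 min at room temperature in Tris/NaCl/DTT/glycerol buffer, washed, crosslinked with 0.1% formaldehyde, ligated by proximity, amplified by PCR and sequenced. Dividing each hexamer's read frequency for a factor by its frequency for the tag-only sample gives the binding signal.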

The next assay has as its target ETV5 (Homo sapiens, UniProt P41161 1-510). Particulars: protein: recombinant; tags: N-terminal GST; dsDNA, one strand shown. The method in brief: as §1
In another assay the target is HSF1 (Homo sapiens, UniProt Q00613 1-529). The following applies: protein: recombinant; tags: N-terminal GST; chain copies: 3; dsDNA, one strand shown. In a few lines:
as §1

In another assay the target is T2, SPIC (Homo sapiens, UniProt Q8N5J4 1-248).
T2 sequence: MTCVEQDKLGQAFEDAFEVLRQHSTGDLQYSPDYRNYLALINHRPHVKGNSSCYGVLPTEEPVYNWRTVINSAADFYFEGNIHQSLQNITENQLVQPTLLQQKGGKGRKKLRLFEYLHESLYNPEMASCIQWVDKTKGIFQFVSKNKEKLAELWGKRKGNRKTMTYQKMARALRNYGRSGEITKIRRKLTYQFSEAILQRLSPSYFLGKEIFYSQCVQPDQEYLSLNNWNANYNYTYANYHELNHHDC
Particulars: protein: recombinant; tags: N-terminal GST; dsDNA, one strand shown. The method in brief: as §1

The target in the next assay is ELF4 (Homo sapiens, UniProt Q99607 1-663). The following applies: protein: recombinant; tags: N-terminal GST; dsDNA, one strand shown. In a few lines: as §1
Chain of ELF4 (Q99607 whole entry): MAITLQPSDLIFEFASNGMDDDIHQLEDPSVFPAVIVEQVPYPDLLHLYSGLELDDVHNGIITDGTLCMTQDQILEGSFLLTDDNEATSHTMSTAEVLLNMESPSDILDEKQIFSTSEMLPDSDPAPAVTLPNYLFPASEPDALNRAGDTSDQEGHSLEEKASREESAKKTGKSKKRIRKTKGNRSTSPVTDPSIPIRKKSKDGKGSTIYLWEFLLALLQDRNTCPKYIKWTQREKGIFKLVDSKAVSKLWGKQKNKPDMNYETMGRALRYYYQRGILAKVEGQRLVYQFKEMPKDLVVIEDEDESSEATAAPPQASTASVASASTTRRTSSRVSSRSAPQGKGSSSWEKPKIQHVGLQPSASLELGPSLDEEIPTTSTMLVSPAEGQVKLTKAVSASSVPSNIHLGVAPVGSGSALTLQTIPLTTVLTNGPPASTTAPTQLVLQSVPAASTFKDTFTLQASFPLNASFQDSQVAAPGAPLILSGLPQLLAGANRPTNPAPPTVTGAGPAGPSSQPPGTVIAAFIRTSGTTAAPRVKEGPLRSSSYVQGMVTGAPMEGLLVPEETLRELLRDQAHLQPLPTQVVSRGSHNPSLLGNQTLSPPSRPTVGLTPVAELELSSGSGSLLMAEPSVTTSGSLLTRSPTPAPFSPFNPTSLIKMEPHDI
The target in another assay is T3, ELK4 (Homo sapiens, UniProt P28324-2 1-405).
T3 sequence: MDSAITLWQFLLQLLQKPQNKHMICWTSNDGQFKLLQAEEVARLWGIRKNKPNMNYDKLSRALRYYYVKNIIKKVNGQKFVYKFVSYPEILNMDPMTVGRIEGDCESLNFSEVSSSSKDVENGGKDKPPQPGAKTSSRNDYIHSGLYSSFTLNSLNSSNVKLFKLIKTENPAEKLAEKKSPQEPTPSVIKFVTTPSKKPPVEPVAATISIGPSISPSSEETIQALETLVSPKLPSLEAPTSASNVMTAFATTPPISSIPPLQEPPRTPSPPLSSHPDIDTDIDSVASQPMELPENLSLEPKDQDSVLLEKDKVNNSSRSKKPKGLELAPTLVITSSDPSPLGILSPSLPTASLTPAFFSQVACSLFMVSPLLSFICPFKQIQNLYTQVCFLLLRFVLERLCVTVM
The following applies: protein: recombinant; tags: N-terminal GST; dsDNA, one strand shown. In a few lines:
as §1

In another assay the target is T4, ETV2 (Homo sapiens, UniProt O00321 1-342).
T4 sequence: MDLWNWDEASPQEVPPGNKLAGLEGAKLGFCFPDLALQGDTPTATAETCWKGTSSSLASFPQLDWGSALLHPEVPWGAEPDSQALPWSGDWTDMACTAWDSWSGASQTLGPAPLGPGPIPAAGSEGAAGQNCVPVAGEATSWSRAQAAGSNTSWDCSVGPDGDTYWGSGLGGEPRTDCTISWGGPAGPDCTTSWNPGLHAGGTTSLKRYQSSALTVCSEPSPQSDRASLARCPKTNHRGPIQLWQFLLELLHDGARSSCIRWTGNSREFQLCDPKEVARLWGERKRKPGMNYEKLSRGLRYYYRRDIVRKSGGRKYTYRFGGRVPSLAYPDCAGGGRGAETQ
Particulars: protein: recombinant; tags: N-terminal GST; dsDNA, one strand shown. In a few lines: as §1

A further assay concerns the target T5, ELF3 (Homo sapiens, UniProt P78545 1-371).
T5 sequence: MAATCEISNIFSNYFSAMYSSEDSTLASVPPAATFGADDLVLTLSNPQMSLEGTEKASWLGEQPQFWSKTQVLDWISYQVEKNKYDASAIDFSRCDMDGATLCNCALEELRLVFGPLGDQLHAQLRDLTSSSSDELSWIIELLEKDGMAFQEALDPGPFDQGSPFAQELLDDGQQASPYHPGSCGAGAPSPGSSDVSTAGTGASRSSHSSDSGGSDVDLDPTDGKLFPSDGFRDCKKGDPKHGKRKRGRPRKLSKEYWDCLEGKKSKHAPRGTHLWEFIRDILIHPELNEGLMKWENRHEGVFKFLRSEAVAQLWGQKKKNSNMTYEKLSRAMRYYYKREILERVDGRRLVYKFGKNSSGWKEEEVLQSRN
The following applies: protein: recombinant; tags: N-terminal GST; dsDNA, one strand shown. In a few lines: as §1

Another assay has as its target CRX (Homo sapiens, UniProt O43186 1-299). Particulars: protein: recombinant; tags: N-terminal GST; dsDNA, one strand shown. In a few lines: as §1
A further assay addresses ETV1 (Homo sapiens, UniProt P50549 1-477). Particulars: protein: recombinant; tags: N-terminal GST; dsDNA, one strand shown. The method in brief:
as §1

Chain of ETV1 (P50549 whole entry): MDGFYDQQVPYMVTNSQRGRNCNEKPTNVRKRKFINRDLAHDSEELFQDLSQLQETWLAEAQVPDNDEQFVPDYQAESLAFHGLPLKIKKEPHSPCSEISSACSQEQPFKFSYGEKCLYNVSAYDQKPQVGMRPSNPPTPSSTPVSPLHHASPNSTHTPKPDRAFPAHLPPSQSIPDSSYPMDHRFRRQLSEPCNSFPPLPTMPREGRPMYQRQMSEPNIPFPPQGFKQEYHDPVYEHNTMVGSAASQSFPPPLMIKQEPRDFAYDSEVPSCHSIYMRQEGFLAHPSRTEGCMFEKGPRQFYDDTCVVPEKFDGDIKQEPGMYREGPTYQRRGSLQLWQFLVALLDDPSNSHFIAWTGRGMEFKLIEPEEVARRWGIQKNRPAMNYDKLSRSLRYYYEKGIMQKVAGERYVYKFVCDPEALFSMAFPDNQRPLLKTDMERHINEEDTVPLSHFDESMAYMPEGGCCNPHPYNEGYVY
Chain of CRX (O43186 whole entry): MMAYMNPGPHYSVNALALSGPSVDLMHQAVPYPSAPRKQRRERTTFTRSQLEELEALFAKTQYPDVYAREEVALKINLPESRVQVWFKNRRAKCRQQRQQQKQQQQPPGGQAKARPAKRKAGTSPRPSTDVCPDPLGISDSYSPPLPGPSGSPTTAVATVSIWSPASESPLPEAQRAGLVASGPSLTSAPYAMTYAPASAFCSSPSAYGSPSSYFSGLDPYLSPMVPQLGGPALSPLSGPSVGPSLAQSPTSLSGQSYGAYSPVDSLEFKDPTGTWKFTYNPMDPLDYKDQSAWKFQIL
Chain of HSF1 (Q00613 whole entry): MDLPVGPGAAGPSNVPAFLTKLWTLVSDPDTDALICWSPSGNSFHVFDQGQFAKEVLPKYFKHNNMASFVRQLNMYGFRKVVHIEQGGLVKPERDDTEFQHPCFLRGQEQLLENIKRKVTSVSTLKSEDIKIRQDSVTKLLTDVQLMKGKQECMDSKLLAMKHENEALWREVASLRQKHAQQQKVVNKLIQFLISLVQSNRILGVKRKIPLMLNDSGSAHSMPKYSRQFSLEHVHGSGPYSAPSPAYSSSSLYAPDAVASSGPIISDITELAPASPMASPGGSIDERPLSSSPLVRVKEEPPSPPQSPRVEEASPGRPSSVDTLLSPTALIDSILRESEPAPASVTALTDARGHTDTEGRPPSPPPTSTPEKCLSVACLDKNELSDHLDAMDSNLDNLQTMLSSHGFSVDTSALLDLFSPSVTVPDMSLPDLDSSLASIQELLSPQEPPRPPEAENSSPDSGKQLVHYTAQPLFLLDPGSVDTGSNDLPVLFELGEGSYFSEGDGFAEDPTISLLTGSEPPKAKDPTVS
Chain of ETV5 (P41161 whole entry): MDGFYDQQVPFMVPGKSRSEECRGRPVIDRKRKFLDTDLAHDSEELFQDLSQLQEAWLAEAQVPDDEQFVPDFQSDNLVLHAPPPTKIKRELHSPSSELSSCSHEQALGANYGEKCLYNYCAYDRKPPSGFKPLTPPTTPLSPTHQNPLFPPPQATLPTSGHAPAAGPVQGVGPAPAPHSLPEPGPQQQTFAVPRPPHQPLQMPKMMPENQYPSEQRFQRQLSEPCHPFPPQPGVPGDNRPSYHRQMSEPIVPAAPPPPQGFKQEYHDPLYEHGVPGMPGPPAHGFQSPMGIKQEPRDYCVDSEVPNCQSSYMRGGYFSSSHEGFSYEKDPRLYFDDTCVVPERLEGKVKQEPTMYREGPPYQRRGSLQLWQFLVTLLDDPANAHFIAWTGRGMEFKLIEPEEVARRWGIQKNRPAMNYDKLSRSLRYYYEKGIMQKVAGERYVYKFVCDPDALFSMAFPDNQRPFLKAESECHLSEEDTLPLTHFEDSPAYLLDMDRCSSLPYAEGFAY

Regarding CGGCTT, the binding signal was 1.14 fold enrichment (6-mer frequency, TF over GST control) with FEV; 1.16 fold enrichment (6-mer frequency, TF over GST control) with ETV5; 1.35 fold enrichment (6-mer frequency, TF over GST control) with HSF1; 1.13 fold enrichment (6-mer frequency, TF over GST control) in the assay with SPIC; 1.1 fold enrichment (6-mer frequency, TF over GST control) with ELF4; 1.09 fold enrichment (6-mer frequency, TF over GST control) with ELK4. Besides, the binding signal in the assay with ETV2 is 1.27 fold enrichment (6-mer frequency, TF over GST control); with ELF3 it was 1.15 fold enrichment (6-mer frequency, TF over GST control); with CRX, 1.95 fold enrichment (6-mer frequency, TF over GST control); in the assay with ETV1 it was 1.2 fold enrichment (6-mer frequency, TF over GST control).

For CCTTAT, the binding signal with FEV was 1.4 fold enrichment (6-mer frequency, TF over GST control); with ETV5, 1.41 fold enrichment (6-mer frequency, TF over GST control); with HSF1, 1.35 fold enrichment (6-mer frequency, TF over GST control); in the assay with SPIC, 1.33 fold enrichment (6-mer frequency, TF over GST control); in the assay with ELF4, 1.47 fold enrichment (6-mer frequency, TF over GST control); with ELK4, 1.45 fold enrichment (6-mer frequency, TF over GST control). Further, the binding signal was 1.39 fold enrichment (6-mer frequency, TF over GST control) in the assay with ETV2; 1.37 fold enrichment (6-mer frequency, TF over GST control) in the assay with ELF3; 1.77 fold enrichment (6-mer frequency, TF over GST control) in the assay with CRX; 1.62 fold enrichment (6-mer frequency, TF over GST control) in the assay with ETV1.

In the case of TATAAG, the binding signal was 1.05 fold enrichment (6-mer frequency, TF over GST control) in the assay with FEV; 1.12 fold enrichment (6-mer frequency, TF over GST control) with ETV5; 1.51 fold enrichment (6-mer frequency, TF over GST control) with HSF1; 1.1 fold enrichment (6-mer frequency, TF over GST control) in the assay with SPIC; 1.15 fold enrichment (6-mer frequency, TF over GST control) in the assay with ELF4; 1.08 fold enrichment (6-mer frequency, TF over GST control) with ELK4. Besides, the binding signal with ETV2 was 1.22 fold enrichment (6-mer frequency, TF over GST control); in the assay with ELF3 it was 1.23 fold enrichment (6-mer frequency, TF over GST control); with CRX, 2.08 fold enrichment (6-mer frequency, TF over GST control); with ETV1, 1.15 fold enrichment (6-mer frequency, TF over GST control).

On to TTGCTG, for which the binding signal in the assay with FEV is 1.13 fold enrichment (6-mer frequency, TF over GST control); with ETV5, 1.09 fold enrichment (6-mer frequency, TF over GST control); with HSF1, 1.23 fold enrichment (6-mer frequency, TF over GST control); with SPIC, 1.02 fold enrichment (6-mer frequency, TF over GST control); with ELF4, 1.35 fold enrichment (6-mer frequency, TF over GST control); in the assay with ELK4 it was 1.34 fold enrichment (6-mer frequency, TF over GST control). For the same sequence, the binding signal with ETV2 was 1.42 fold enrichment (6-mer frequency, TF over GST control); with ELF3 it was 1.33 fold enrichment (6-mer frequency, TF over GST control); in the assay with CRX, 1.26 fold enrichment (6-mer frequency, TF over GST control); in the assay with ETV1 it was 1.39 fold enrichment (6-mer frequency, TF over GST control).

CGAAAA: the binding signal was 1.04 fold enrichment (6-mer frequency, TF over GST control) with FEV; 1.13 fold enrichment (6-mer frequency, TF over GST control) in the assay with ETV5; 1.85 fold enrichment (6-mer frequency, TF over GST control) in the assay with HSF1; 1.07 fold enrichment (6-mer frequency, TF over GST control) with SPIC; 1.11 fold enrichment (6-mer frequency, TF over GST control) with ELF4; 1.12 fold enrichment (6-mer frequency, TF over GST control) with ELK4. Also, the binding signal is 1.04 fold enrichment (6-mer frequency, TF over GST control) in the assay with ETV2; 1.01 fold enrichment (6-mer frequency, TF over GST control) in the assay with ELF3; 1.12 fold enrichment (6-mer frequency, TF over GST control) with CRX; 1.06 fold enrichment (6-mer frequency, TF over GST control) in the assay with ETV1.

On to GCTGTA, for which the binding signal was 1.15 fold enrichment (6-mer frequency, TF over GST control) in the assay with FEV; 1.06 fold enrichment (6-mer frequency, TF over GST control) with ETV5; 1 fold enrichment (6-mer frequency, TF over GST control) with HSF1; 1.36 fold enrichment (6-mer frequency, TF over GST control) with SPIC; 1.08 fold enrichment (6-mer frequency, TF over GST control) with ELF4; 1.09 fold enrichment (6-mer frequency, TF over GST control) with ELK4. The binding signal is 1.08 fold enrichment (6-mer frequency, TF over GST control) with ETV2; 1.07 fold enrichment (6-mer frequency, TF over GST control) with ELF3; 1.02 fold enrichment (6-mer frequency, TF over GST control) with CRX; 1.06 fold enrichment (6-mer frequency, TF over GST control) with ETV1.

Consider AAACTT, for which the binding signal with FEV is 1.3 fold enrichment (6-mer frequency, TF over GST control); with ETV5 it was 1.22 fold enrichment (6-mer frequency, TF over GST control); with HSF1, 1.37 fold enrichment (6-mer frequency, TF over GST control); in the assay with SPIC, 1.36 fold enrichment (6-mer frequency, TF over GST control); with ELF4, 1.26 fold enrichment (6-mer frequency, TF over GST control); with ELK4, 1.23 fold enrichment (6-mer frequency, TF over GST control). The binding signal with ETV2 was 1.28 fold enrichment (6-mer frequency, TF over GST control); with ELF3, 1.13 fold enrichment (6-mer frequency, TF over GST control); with CRX, 1.21 fold enrichment (6-mer frequency, TF over GST control); with ETV1, 1.27 fold enrichment (6-mer frequency, TF over GST control).
